# Compound activity deposited in PubChem by National Center for Advancing Translational Sciences (NCATS).
# Shown are actives, neighbours in structure and some others; about 3% of the full set was active somewhere.
# Tau ThT inhib = qHTS for Inhibitors of Tau Fibril Formation, Thioflavin T Binding; recombinant tau K18 P301L, heparin-induced fibrillization, ThT fluorescence; Potency, µM (titrated, usually from 57.4 µM), for inactives: top-dose activity, negative = inhibition, hits mostly inhibitors; 270,000 tested, 2.1% active; also: potency is read from the fitted curve at half-maximal effect; nearly all actives have a fitted effect of over 55% in size
# Target sequence (P10636 561-689 P618L limits assumed): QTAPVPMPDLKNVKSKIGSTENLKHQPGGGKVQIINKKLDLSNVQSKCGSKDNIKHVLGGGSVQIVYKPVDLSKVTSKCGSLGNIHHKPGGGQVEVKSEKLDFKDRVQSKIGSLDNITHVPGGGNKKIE
#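 Recombinant human tau K18 fragment […] carrying P301L, 15 uM unlabeled plus 0.24 uM Alexa 594-labeled, was fibrillized with 20 uM heparin in 100 mM sodium acetate pH 7 for 6 hr at 37 C; 30 uM ThT fluorescence read after 1 hr.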
# KDM4E inh = qHTS Assay for Inhibitors of Human Jumonji Domain Containing 2E (JMJD2E) | 230,000 tested, 1.6% active | Lysine-specific demethylase 4E (Homo sapiens), B2RXH2 | AID 2147, 2009 | Potency, µM (doses to about 57.1 µM), for the others: top-dose activity change, negative = inhibition, most hits filed as inhibitors | JMJD2E catalytic domain, FDH-coupled NADH fluorescence (FDH is formaldehyde dehydrogenase);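 also: potency is read from the fitted curve at half-maximal effect; 0% = wells with enzyme and -100% = buffer wells without enzyme; nearly all actives have a fitted effect of over 50% in size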
# Target sequence (B2RXH2 1-337 limits assumed): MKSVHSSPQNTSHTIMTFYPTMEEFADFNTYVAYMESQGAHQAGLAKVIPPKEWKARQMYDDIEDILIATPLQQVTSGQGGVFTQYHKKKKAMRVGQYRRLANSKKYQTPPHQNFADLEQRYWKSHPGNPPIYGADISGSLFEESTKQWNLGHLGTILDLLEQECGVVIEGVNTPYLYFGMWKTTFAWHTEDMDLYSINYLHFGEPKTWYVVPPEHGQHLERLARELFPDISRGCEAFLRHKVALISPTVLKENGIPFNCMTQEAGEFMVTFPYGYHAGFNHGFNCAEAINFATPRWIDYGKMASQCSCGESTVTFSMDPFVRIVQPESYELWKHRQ
# Tau fluor cs = Counterscreen qHTS for Inhibitors of Tau Fibril Formation, Fluorescence Polarization. tau K18 P301L (four-repeat tau fragment) Alexa594 fluorescence, heparin fibrillization. Potency, µM (series often up to 57.7 µM), for inactives: at the highest dose activity change, negative = decrease. 280,000 tested, 0.93% active; also: potency is read from the fitted curve at half-maximal effect; nearly all actives have a fitted effect of over 55% in size
#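 Human K18 P301L tau (15 uM unlabeled plus 0.24 uM Alexa 594-labeled, final) in 100 mM sodium acetate pH 7 was mixed with compound and 20 uM heparin and incubated 6 hr at 37 C.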
# Coupling enz = qHTS Assay for Inhibitors of Fructose-1,6-bisphosphate Aldolase from Giardia Lamblia: Coupling assay counterscreen; coupling enzyme system counterscreen, AmpLite Red fluorescence; activity change, negative = inhibition, % at 58.2 µM, hits read low; 290,000 tested, 0.67% active; AID 2472, 2010; in the data active = activity change below about -30%
#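 First, compound is pin-transferred into glyceraldehyde-3-phosphate coupling-enzyme reagent at 57.5 uM final and held 10 min at RT. Next, substrate, coupling system and AmpLite Red are added. After 20 min RT, fluorescence (525/598 nm) is read.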
# Tau FP inhib = qHTS for Inhibitors of Tau Fibril Formation, Fluorescence Polarization | Microtubule-associated protein tau (Homo sapiens), P10636 | K18 P301L tau heparin fibrillization, Alexa594 FP, 6 h | Potency, µM (highest dose often 57.7 µM), for inactives: at the top dose activity, negative = inhibition, usual class: inhibitors | 280,000 tested, 0.39% active | AID 1468, 2008; also: potency is read from the fitted curve at half-maximal effect; nearly all actives have a fitted effect of over 55% in size
#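 FP of Alexa 594-tau after heparin (20 uM) induction. Substrate: human K18 P301L, 15 uM unlabeled, 0.24 uM labeled. Buffer 100 mM sodium acetate pH 7. 6 hr, 37 C.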
# Starred values were filed as active, the others as inactive; u = inconclusive; x = no result shown; [ ] = dose if it differs, or a comment. Unless noted, calls follow the shape of the dose curve; as a rule, active = well fitted curve in the direction sought with a large enough effect; inconclusive = small, poorly fitted or top-dose-only effect, or another doubt; inactive = no such curve, though single readings can be large; an effect the other way counts as inactive or inconclusive. Unless noted, % is scaled to controls: 0 for no effect and ±100 for the full control effect.
SMILES,Tau ThT inhib,KDM4E inh,Tau fluor cs,Coupling enz,Tau FP inhib
Cc1cc(C(C)(C)C)c(O)c(C(C)(C)C)c1,-1.3%,4.8%,-0.6%,5.2,2.8%
COc1ccc(Nc2ncc(C(=O)Nc3cccc(Cl)c3)c3ccccc23)cc1,u,x,8.91µM*[quencher],x,9.2%
O=C(CNC(=O)c1cccnc1)N=Nc1c(O)[nH]c2c(Br)cc(Br)cc12,x,x,x,0.2,x
CC(=O)OC[C@@H]1O[C@@H](O/N=C2/C[C@@H](O)[C@@H](O)[C@@H]3[C@@H]4C(=O)N([C@@H](C)c5ccccc5)C(=O)[C@H]4CC[C@H]23)[C@H](OC(C)=O)[C@H](OC(C)=O)[C@@H]1OC(C)=O,-1.4%[11.5 µM],x,3.2%[11.6 µM],1.4,10.4%[11.6 µM]
CCC(Oc1ccccc1)C(=O)Nc1cc(-c2ccccc2OC)nn1-c1ccccc1 (stereo unspecified),-3.7%,x,-13.9%,x,-1.2%
CCc1cc(-c2[nH]ncc2-c2ccc(OC)cc2)c(O)cc1O,x,x,x,0.0,x
CN(C)c1ccc(-c2ccc3ncnc(NCc4ccccc4)c3c2)cc1,u,u,10µM*[quencher],-6.6,u
COc1cc(NS(=O)(=O)c2ccc3[nH]c4c(c3c2)CCCC4)cc(OC)c1OC,-12.6%,x,u,x,18.1%
c1ccc(-n2cnc3cc(NCc4ccncc4)ccc32)cc1,u,u,-10.4%,-42.1*,9.6%
O=C(Cc1ccccc1)N(Cc1cccnc1)c1nc2ccc(F)cc2s1,-0.9%,x,-20.0%,x,-6.5%
CCOC(=O)c1c(C)oc2nc(C)nc(NCc3cccc(OC)c3)c12,-15.7%,x,-10.9%,x,2.3%
Cc1c2c(c(O)c3c(O)cccc13)C(=O)O[C@H]2C1C(N(C)C)C(O)=C(C(N)=O)C(=O)[C@H]1O (stereo partly specified),x,x,x,-20.4,x
Cc1cccc(N=N/C(=C\O)C(=O)c2cccs2)c1,28.2µM*,-2.2%,-17.2%,-3.5,-7.0%
Cc1cc(C)cc(NS(=O)(=O)c2ccc3[nH]cc(C(=O)NCc4ccccc4Cl)c(=O)c3c2)c1,5.1%,x,u,x,3.16µM*
O=C(Nc1ccc(N2CCCC2)c(Cl)c1)c1cccs1,u,0.8%,15.8µM*[quencher],-12.5,10.8%
O=C(Nc1cccc(O)c1)c1cccc(S(=O)(=O)N2CCCC2)c1,-13.1%,-1.1%,-17.4%,-2.9,1.4%
CCOc1ccc(-c2[nH]ncc2Oc2ccccc2OCC)c(O)c1,u,-21.9%,14.1µM*[quencher],0.5,-14.6%
Cc1cc(/C=C2\SC(=S)NC2=O)c(C)n1-c1ccccc1,7.08µM*,-25.0%,u,-0.5,u
COc1cccc(NC(=O)Nc2nnc(N3C(C)CCCC3C)s2)c1 (stereo unspecified),u,-5.5%,10µM*[quencher],-2.8,u
N[C@]1(C(=O)O)CCc2cc(P(=O)(O)O)ccc21,-5.3%,39.8µM*,-5.2%,4.0,0.8%
CCOc1ccc(N(C(=O)OC(C)(C)C)C(=O)c2ccc(O[Si](C)(C)C(C)(C)C)cc2)c(I)c1,x,x,x,0.3,x
CCN(CC)C(=O)C1=C(C)Nc2nc3ccccc3n2C1c1ccc(Br)cc1 (stereo unspecified),-8.3%,x,-16.8%,x,-3.3%
O=C(Nc1ccc(F)cc1)c1ccc2ncsc2c1,x,x,x,1.7,x
COc1ccc(N/N=C(\C#N)C(N)=O)cc1,u,-4.0%,-6.2%,-1.0,6.4%
CC(=O)Nc1sc(N/N=C\c2ccccc2)nc1-c1cccs1,10µM*,-4.7%,u,2.9,-5.9%
SMILES,Tau ThT inhib,KDM4E inh,Tau fluor cs,Coupling enz,Tau FP inhib
O=C(CCCOc1ccc(Cl)cc1Cl)N/N=C/c1ccccc1,6.1%,-4.9%,2.5%,-47.5*,-0.4%
CN(Cc1ccco1)c1ccnc(-c2cccnc2)n1,x,x,x,2.0,x
CC(=O)c1cccc(N=Nc2c(C)[nH]c3ccccc23)c1,10µM*,1.5%,14.1µM*[quencher],-3.6,-10.1%
CC(Oc1ccc(Br)cc1)c1nc2c3ccccc3nc(=S)n2[nH]1 (stereo unspecified),u,-2.6%,u,-7.5,-7.6%
CCCOc1c(Cl)cc(C(=O)N(Cc2cccc(OC)c2)C2CCS(=O)(=O)C2)cc1Cl (stereo unspecified),u,x,-20.8%,x,8.2%
Cc1ccn2c(Nc3ccc(F)cc3)c(-c3ccccn3)nc2c1,u,x,u,x,3.8%
CCN(CC)S(=O)(=O)c1cccc(NC(=O)Nc2cccc(C(F)(F)F)c2)c1,-13.8%,-3.9%,u,-3.0,7.94µM*
CCCCC1=CC2=CC(=O)C(C)(OC(=O)CC)C(=O)C2=CN1CCCN(CC)CC (stereo unspecified),1.9%[11.5 µM],-3.4%[11.4 µM],1.5%[11.6 µM],-0.3,1.7%[11.6 µM]
O=C(Nc1ccccc1C(F)(F)F)N1CCOc2ccc(Cl)cc21,-4.8%,x,u,x,0.6%
Brc1ccc2nc(SCCOc3ccccc3)[nH]c2c1,u,x,14.1µM*[quencher],x,28.2µM*
CS(=O)(=O)c1cccc(-c2nnc(NC(=O)c3ccc4c(c3)OCCO4)o2)c1,-8.6%,x,1.3%,x,1.0%
Cn1c(N=Nc2ccc(N3CCOCC3)cc2)[n+](C)c2ccccc21,1µM*,-21.1%,3.98µM*[quencher],-15.8,14.1µM*
CCn1c(C)nc2cc(C(=O)N/N=C/c3ccccc3)ccc21,-10.2%,-5.2%,-1.8%,-2.1,-3.2%
N#CC(C#N)=C1C=C2C=C(N3CCCCC3)CCC2CC1 (stereo unspecified),u,-28.8%,u,2.0,-13.2%
COc1ccc(N(C(=O)c2cccc(C)c2)S(=O)(=O)c2ccc3c(c2)n(C)c(=O)n3C)cc1,-10.6%,x,-10.1%,x,-10.9%
CN=c1scc(C)n1/N=C/c1cc(Br)c(O)c(OC)c1,12.6µM*,-8.9%,u,-2.3,5.9%
CN(C)c1ccnc(C(=O)O)c1,-7.3%,2.82µM*,-8.8%,0.1,-3.0%
CN(C)c1ccc(N=Cc2ccco2)cc1,u,7.8%,u,-42.1*,u
O=C1/C(=C/C=C/c2ccco2)SC(=S)N1c1ccc(O)cc1,3.98µM*,14.1µM*,11.2µM*[quencher],0.7,u
CN1CCc2c(sc3c2C(=O)NC(c2ccc(C(C)(C)C)cc2)N3)C1 (stereo unspecified),15.8µM*,x,-19.8%,x,u
C/C(=N/N=C/c1ccc(N(C)C)cc1)c1ccccc1,8.91µM*,-12.6%,u,-1.9,2.4%
